{"source": "PubChem BioAssay AID504854", "about": "(Southern Research Specialized Biocontainment Screening …, 2011)", "note": "Entries with a potency or affinity are not part of this list. Unmarked numbers belong to inactive results. No rule for the calls is given here.", "data": [{"assay": "Vero cell cytotoxicity, dose response, cytotoxicity control for M. tuberculosis growth inhibitor project, Vero cells, purified and synthesized compounds, set 4 (AID 504854)", "conditions": "series mostly up to 100 µM; viability: at the top concentration", "units": {"viability": "%"}, "values": [{"smiles": "O=c1[nH]c(=S)[nH]c2ccccc12", "viability": 94.9}, {"smiles": "COC(=O)c1ccc(CNc2c(N3CCCC3)c(=O)c2=O)cc1", "viability": 93.3}, {"smiles": "O=C(CSc1nc2ccccc2c(=O)[nH]1)N1CCOCC1", "viability": 84.2}, {"smiles": "Cc1nc(SCC(=O)N(C)c2ccccc2)[nH]c(=O)c1C", "viability": 97}, {"smiles": "CCOC(=O)CSc1nc(C)c(C)c(=O)[nH]1", "viability": 95.6}, {"smiles": "CC(C)CCNC(=O)CSc1nc2ccccc2c(=O)[nH]1", "viability": 92.4}, {"smiles": "CCC(Sc1nc2ccccc2c(=O)[nH]1)C(=O)NC1CCCCC1", "note": "(stereo unspecified)", "viability": 97.8}, {"smiles": "O=C(CSc1ncccn1)NC1CCCCC1", "viability": 91.7}, {"smiles": "Nc1c(C(=O)NC2CCCCC2)nsc1C(=O)OCC(=O)NC1CCCCC1", "viability": 96.5}, {"smiles": "NC(=O)CSc1nc2ccccc2c(=O)[nH]1", "viability": 98.6}, {"smiles": "COc1ccc(NC(=O)CSc2nc3ccccc3c(=O)[nH]2)cc1", "viability": 86.4}, {"smiles": "CC[N+](C)(CC)CCCCOc1ccc2c(c1)C(=O)c1cc(OCCCC[N+](C)(CC)CC)ccc1-2", "viability": 92.3}, {"smiles": "Cc1cc(=O)[nH]c(SCC(=O)NC2CCCCC2)n1", "viability": 86.1}, {"smiles": "CCSc1nc(C)c(C)c(=O)[nH]1", "viability": 94.9}, {"smiles": "COc1cccc(NC(=O)CSc2nc3c(c(=O)[nH]2)CCC3)c1", "viability": 87.3}, {"smiles": "CN(C)C(=O)CSc1nc2ccccc2c(=O)[nH]1", "viability": 105}, {"smiles": "Cc1nc(SCC(=O)NC2CCCC2)[nH]c(=O)c1C", "viability": 106}, {"smiles": "O=C(CSc1nccc(=O)[nH]1)NC1CCCCC1", "viability": 90.6}, {"smiles": "Cc1nc(SCc2ccccc2Cl)[nH]c(=O)c1C", "viability": 97.2}, {"smiles": "Cc1cccc(/C=C/C(=O)c2ccc([N+](=O)[O-])o2)c1", "viability": 102}, {"smiles": "O=C(CSc1nc2ccccc2c(=O)[nH]1)NC1CCCCC1", "viability": 96.3}]}]}
